{"source": "PubChem BioAssay (NCI)", "note": "About 83,000 compounds went through this panel and 20% of them were active in at least one assay; those are over-represented in the sample as a whole.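 96-well plates, one dose, 48 hours. Percent growth reported; active if below 10.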 Values without a mark were called inactive. Activity calls are given as the source filed them.", "data": [{"system": "UO-31 renal", "experiment": "NCI-60 one-dose screen, 48 h (100 = growth as untreated, 0 = no growth, -100 = all killed)", "conditions": "10 µM unless noted", "method": "Growth inhibition of the UO-31 human tumor cell line is measured as a screen for anti-cancer activity. Cells are grown in 96 well plates and exposed to the test compound for 48 hours. Compounds are tested at a single concentration, which is 10^-5 M for most compounds. The reported endpoint is percent growth (GI% or GIPRCNT), where numbers from 0 - 100% represent growth inhibition, and numbers from -100% - 0 represent cell death. For example, a value of 40 represents 60% growth inhibition. A value of 0 means no net growth occurred over the course of the experiment. A value of -40 indicates 40% of cells at the beginning of the experiment died by the end of the experiment. A value of -100 means all cells are dead at the end of the experiment.\nNCI-60 Human Tumor Cell Lines Screen was performed using the standard one-dose NCI protocol, which is described in more detail at https://dtp.cancer.gov/discovery_development/nci-60/default.htm.\nCompounds with GIPRCNT values below 10 were considered active. Activity score was based on GIPRCNT using the following formula: […]\nScore is 0 for GIPRCNT values of 100 or above, 50 for GIPRCNT values of 0, and 100 for GIPRCNT values of -100.", "values": [{"compound": "O=C(CSc1nnc(-c2ccc(NC(=O)c3cccnc3)cc2)o1)N[C@@H](Cc1ccc(O)cc1)C(=O)O", "growth": "85.1%"}, {"compound": "O=C(Nc1ccccc1)Nc1cccc(Oc2nnc(Cl)c3ccccc23)c1", "growth": "34.9%"}, {"compound": "CC(C)(C)OC(=O)Nc1ccc2c(c1)C(NC(=O)Nc1cccc(C#N)c1)CC(C)(C)O2", "note": "(stereo not given)", "growth": "40.8%"}, {"compound": "Cc1ccc(Nc2ccc(Nc3ccc(C)cc3)c3c2C(=O)c2cccc(O)c2C3=O)cc1", "growth": "64.7%"}, {"compound": "O=C(Nc1ccccc1-c1nc2ccccc2c(=O)[nH]1)c1cc2ccccc2[nH]1", "growth": "63.6%"}, {"compound": "COc1cc(C2NC(=O)c3ccccc3N2)ccc1OCCCCCOc1c(OC)cc(C2=NOC(c3cc(OC)c(OC)c(OC)c3)C2)cc1OC", "note": "(stereo not given)", "growth": "69.2%"}, {"compound": "O=c1oc2ccccc2c(Cl)c1Cl", "growth": "62.3%"}, {"compound": "O=C(N=c1oc2ccccc2cc1-c1cc2ccccc2[nH]1)c1ccc(Cl)cc1", "growth": "54.5%"}, {"compound": "NCCCNc1nc2ccccc2c2c(=O)c3cccc(Cl)c3sc12", "growth": "3.93% (active)"}, {"compound": "Cc1ccc(S(=O)(=O)n2cc(CNc3ccc(N4CCOCC4=O)cc3)c3ccccc32)cc1", "growth": "43.3%"}, {"compound": "Cc1cc(Cl)nc(NCc2cc(Nc3ccnc4cc(Cl)ccc34)ccc2F)n1", "growth": "44%"}, {"compound": "CCOC(=O)c1c(-c2ccc(Cl)cc2)c(C#N)c(=O)n(-c2ccccc2CC)c1N", "growth": "71.6%"}, {"compound": "CCCCCCCCCCCCCCCCCCOc1ccccc1CC(=O)OCCC[N+](C)(C)C", "growth": "90.1%"}, {"compound": "N#Cc1c(N2CCNCC2)nc2sc3cc(Cl)c(Cl)cc3n2c1=N", "growth": "80.8%"}, {"compound": "CC(=O)OC1CCC2(C)C(=CC3C4CCC(=O)C4(C)CCC32)C1", "note": "(stereo not given)", "growth": "96.2%"}, {"compound": "O=C(NCCCNc1cc(-c2cn(-c3ccccc3)nc2-c2cccc(O)c2)ccn1)c1ccc(F)cc1", "growth": "27.1%"}, {"compound": "COc1ccc(-c2cc(-c3cc(OC)ccc3OC)nc(SCC(=O)c3ccccc3)c2C#N)cc1", "growth": "81.9%"}, {"compound": "CC(=O)O[C@]1(C(C)=O)CCC2C3C[C@H](C)C4=CC(=O)CC[C@]4(C)C3CC[C@@]21C", "note": "(stereo not given in full)", "growth": "65.6%"}, {"compound": "Cc1nn(-c2ccccc2)c(Cl)c1/C=C(/NC(=O)c1ccccc1)c1nc2ccccc2[nH]1", "growth": "80.2%"}, {"compound": "Cc1nc2ccccc2c(/C=C/c2ccc(Cl)cc2)c1C(=O)/C=C/c1ccc(F)cc1", "growth": "-79.4% (active)"}, {"compound": "O=[N+]([O-])c1ccc(OCCO)cc1", "growth": "86.2%"}, {"compound": "N#CC1=C(c2ccc(Br)cc2)NC(SCC(=O)c2ccc(Br)cc2)NC1=O", "note": "(stereo not given)", "growth": "89.9%"}, {"compound": "Cc1cccc(Cc2cnc(NC(=O)c3ccc4nnsc4c3)s2)c1", "growth": "78.5%"}, {"compound": "Cc1ccc(C2SCC(=O)N2Cc2ccccc2)cc1", "note": "(stereo not given)", "growth": "83.8%"}, {"compound": "C(=N\\Nc1ncc(-c2cc3cc4c(cc3o2)OCO4)s1)/c1ccco1", "growth": "-43.4% (active)"}, {"compound": "COc1cc(/C=C2\\C(=O)ON=C2C)cc(OC)c1OC", "growth": "80.3%"}, {"compound": "O=C(O)C1CCC(=O)N1C(=O)OCc1ccccc1", "note": "(stereo not given)", "growth": "88.7%"}, {"compound": "COc1cc(/C=C/C(=O)c2c(C)nc3ccccc3c2/C=C/c2ccc(C)cc2)cc(OC)c1OC", "growth": "33.5%"}, {"compound": "CNC(=O)c1cc(Oc2cccc3nc(Nc4ccc(F)c(Cl)c4)ccc23)ccn1", "growth": "68.7%"}, {"compound": "O=C(CCCCCCSc1nc(-c2ccccc2)cc(-c2ccc(Cl)cc2)n1)NO", "growth": "-2.31% (active)"}, {"compound": "Cc1cccc(NC(=O)N/C(N)=N/c2nc(C)c(C)s2)c1", "growth": "64.3%"}, {"compound": "C[n+]1cccc(CC(=O)NO)c1", "growth": "97.3%"}, {"compound": "Cc1ccc(C(=O)C2=C(O)C(=O)N(Cc3cccnc3)C2c2ccccc2F)o1", "note": "(stereo not given)", "growth": "93.3%"}, {"compound": "COc1ccc2[nH]c(O)c(C(=Nc3ccc(N(C)C(=O)CN4CCN(C)CC4)cc3)c3ccccc3)c2c1", "growth": "18.8%"}, {"compound": "COc1cc(/C=C/C(=O)N2CCN(C(=O)c3cc(OC)c(OC)c(OC)c3)CC2)ccc1OCCCN1C(=O)c2cccc3cccc(c23)C1=O", "growth": "42.1%"}, {"compound": "COc1ccc(Cl)cc1NC(=O)C(Br)C(Br)C(=O)O", "note": "(stereo not given)", "growth": "71.2%"}, {"compound": "O=C(/C=C/c1ccco1)c1ccc(Nc2nc(Nc3ccc(F)cc3)nc(Nc3ccc(Cl)cc3)n2)cc1", "growth": "85.3%"}, {"compound": "O=C(NCCNc1cc(-c2cn(-c3ccccc3)nc2-c2cccc(O)c2)ccn1)Nc1ccccc1", "growth": "58.6%"}, {"compound": "c1coc(-c2c3ccc(=[N+]4CCCCC4)cc-3oc3cc(N4CCCCC4)ccc23)c1", "growth": "-84.6% (active)"}, {"compound": "COc1cc(/C=N/n2c(CN3CCOCC3)nc3ccccc3c2=O)cc(OC)c1OC", "growth": "87.7%"}]}]}
